# Test results taken from PubChem BioAssay (Tox21).
# Results filed as inconclusive are left out. Entries that show only a call come without a potency. Active and inactive are the calls of the source. Unless noted, the call rests on the fitted dose curve; in most records, active means well fitted curve in the direction sought with a large enough effect in the repeat runs; inconclusive means weak or mixed curves; inactive means no such curve, though single readings can be large; an effect the other way counts as inactive or inconclusive. Non-standard residues stand in square brackets, D forms with d. Residues, ends and D or L forms follow the SMILES beside them. Orn = NCCC[C@H](N)C(=O)O
# Columns and labels:
# [1] = qHTS assay to identify aromatase inhibitors - cell viability counter screen (AID 743084);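 further: cells stimulated with testosterone during compound exposure; nearly all actives have a fitted effect of over 55% in size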; further: potency means the concentration at half of the fitted maximal effect
# [2] = qHTS assay to identify small molecule that activate the aryl hydrocarbon receptor (AhR) signaling pathway - cell viability counter screen (AID 743086); further: nearly all actives have a fitted effect of over 45% in size; further: potency means the concentration at half of the fitted maximal effect
# Summary of the method: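 Cytotoxicity counter screen: CellTiter-Fluor signal (30 min, 37 C) in 4000 HepG2 cells/well carrying the DRE-luciferase reporter, following 24 h compound exposure at 37 C.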
# [3] = qHTS assay for small molecule agonists of the antioxidant response element (ARE) signaling pathway (AID 743202; active means well fitted activation curve with a large enough effect in the signal ratio in the repeat runs, not every such curve was filed as active; the % refers to the signal ratio; further: potency means the concentration at half of the fitted maximal effect)
# Summary of the method: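 After 16 hours of compound treatment at 37 C, HepG2 cells with a stably integrated ARE-driven beta-lactamase reporter were loaded 2 hours at room temperature with LiveBLAzer B/G FRET substrate and fluorescence intensity measured.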
# [4] = qHTS assay for small molecule agonists of the antioxidant response element (ARE) signaling pathway - cell viability counter screen (AID 743203; calls by dose curve; further: nearly all actives have a fitted effect of over 55% in size; further: potency means the concentration at half of the fitted maximal effect)
# Summary of the method: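 Cytotoxicity was tested in parallel with the ARE reporter screen. ARE-bla HepG2 cells were exposed to compounds for 16 hrs, and viability was taken from CellTiter-Glo luminescence.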
# [5] = qHTS assay for small molecule activators of the heat shock response signaling pathway - cell viability counter screen (AID 743209); further: nearly all actives have a fitted effect of over 50% in size; further: potency means the concentration at half of the fitted maximal effect
# Summary of the method: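 Cytotoxicity counter screen run in parallel with the HSE beta-lactamase reporter, using the same wells. HeLa HSE-bla cells received compound for 5 h at 37 C; ATP-based CellTiter-Glo luminescence was measured after 30 min at room temperature.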
# [6] = target: Peroxisome proliferator-activated receptor gamma (Homo sapiens) (UniProt P37231); assay: qHTS assay to identify small molecule agonists of the peroxisome proliferator-activated receptor gamma (PPARg) signaling pathway (AID 743094; active means well fitted activation curve with a large enough effect in the signal ratio in the repeat runs, not every such curve was filed as active; the % refers to the signal ratio)
# Summary of the method: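 Cells from the PPARg UAS-bla HEK293H line are plated and incubated 5 h at 37C. Compounds in DMSO are pinned in and left 17 h at 37C. LiveBLAzer B/G substrate is then added for 1 h at room temperature before fluorescence is measured.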
# [7] = target: Peroxisome proliferator-activated receptor gamma (Homo sapiens) (UniProt P37231); assay: qHTS assay to identify small molecule antagonists of the peroxisome proliferator-activated receptor gamma (PPARg) signaling pathway (AID 743191; calls by dose curve; further: potency means the concentration at half of the fitted maximal effect; nearly all actives have a fitted effect of over 30% in size)
# Summary of the method: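 Beta-lactamase reporter under UAS control in HEK293H PPARg-bla cells; compound treatment 17 h at 37C. Read-out: fluorescence intensity after 1 h room-temperature incubation with LiveBLAzer B/G FRET substrate.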
# [8] = qHTS assay to identify small molecule antagonists of the peroxisome proliferator-activated receptor gamma (PPARg) signaling pathway - cell viability counter screen (AID 743194); further: nearly all actives have a fitted effect of over 55% in size; further: potency means the concentration at half of the fitted maximal effect
# Summary of the method: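 Viability was measured as CellTiter-Glo luminescence in GeneBLAzer PPARg UAS-bla HEK293H cells. These cells had been exposed 17 h at 37 C to compounds together with rosiglitazone at 50 nM final, with the beta-lactamase readout taken in the same wells.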
# [9] = target: Aryl hydrocarbon receptor (Homo sapiens) (UniProt P35869); assay: qHTS assay to identify small molecule that activate the aryl hydrocarbon receptor (AhR) signaling pathway (AID 743085); further: nearly all actives have a fitted effect of over 15% in size; further: potency means the concentration at half of the fitted maximal effect;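 on activation: HG2L7.5c1 human HepG2 liver cells with stably integrated DRE-driven firefly reporter; series mostly up to about 70 µM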
# Summary of the method: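 Cell line HG2L7.5c1 (human hepatoma, 20× DRE-luc). Plated, 5 h 37C, compound/DMSO added, 24 h 37C. CellTiter-Fluor 30 min 37C → fluorescence; then ONE-Glo 30 min RT → luminescence.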
# [10] = qHTS assay for small molecule activators of the heat shock response signaling pathway (AID 743210; active means well fitted activation curve with a large enough effect in the signal ratio in the repeat runs, with a control signal flat, not every such curve was filed as active; the % refers to the signal ratio; further: series mostly up to about 63 µM)
# Summary of the method: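 Compound exposure lasted 5 h at 37 C in HeLa cells carrying a heat-shock-element-driven beta-lactamase reporter. Read-out: fluorescence intensity after 2.5 h room-temperature loading with LiveBLAzer B/G FRET substrate.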
# Sequence of Peroxisome proliferator-activated receptor gamma (Homo sapiens) (P37231 whole entry, looked up): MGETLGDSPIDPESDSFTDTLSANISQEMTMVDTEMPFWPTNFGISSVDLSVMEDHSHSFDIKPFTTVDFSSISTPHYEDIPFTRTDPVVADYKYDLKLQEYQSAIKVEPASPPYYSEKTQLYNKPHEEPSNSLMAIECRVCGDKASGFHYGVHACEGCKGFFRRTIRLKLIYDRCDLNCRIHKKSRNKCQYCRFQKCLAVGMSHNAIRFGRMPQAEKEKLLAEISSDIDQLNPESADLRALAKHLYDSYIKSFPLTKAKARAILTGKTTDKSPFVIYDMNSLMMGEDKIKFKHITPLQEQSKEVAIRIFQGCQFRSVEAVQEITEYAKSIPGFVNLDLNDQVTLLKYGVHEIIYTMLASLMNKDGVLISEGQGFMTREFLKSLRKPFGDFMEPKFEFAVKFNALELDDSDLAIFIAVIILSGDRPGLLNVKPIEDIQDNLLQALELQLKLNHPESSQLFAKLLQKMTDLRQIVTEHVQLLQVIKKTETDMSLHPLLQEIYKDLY
# Sequence of Aryl hydrocarbon receptor (Homo sapiens) (P35869 whole entry, looked up): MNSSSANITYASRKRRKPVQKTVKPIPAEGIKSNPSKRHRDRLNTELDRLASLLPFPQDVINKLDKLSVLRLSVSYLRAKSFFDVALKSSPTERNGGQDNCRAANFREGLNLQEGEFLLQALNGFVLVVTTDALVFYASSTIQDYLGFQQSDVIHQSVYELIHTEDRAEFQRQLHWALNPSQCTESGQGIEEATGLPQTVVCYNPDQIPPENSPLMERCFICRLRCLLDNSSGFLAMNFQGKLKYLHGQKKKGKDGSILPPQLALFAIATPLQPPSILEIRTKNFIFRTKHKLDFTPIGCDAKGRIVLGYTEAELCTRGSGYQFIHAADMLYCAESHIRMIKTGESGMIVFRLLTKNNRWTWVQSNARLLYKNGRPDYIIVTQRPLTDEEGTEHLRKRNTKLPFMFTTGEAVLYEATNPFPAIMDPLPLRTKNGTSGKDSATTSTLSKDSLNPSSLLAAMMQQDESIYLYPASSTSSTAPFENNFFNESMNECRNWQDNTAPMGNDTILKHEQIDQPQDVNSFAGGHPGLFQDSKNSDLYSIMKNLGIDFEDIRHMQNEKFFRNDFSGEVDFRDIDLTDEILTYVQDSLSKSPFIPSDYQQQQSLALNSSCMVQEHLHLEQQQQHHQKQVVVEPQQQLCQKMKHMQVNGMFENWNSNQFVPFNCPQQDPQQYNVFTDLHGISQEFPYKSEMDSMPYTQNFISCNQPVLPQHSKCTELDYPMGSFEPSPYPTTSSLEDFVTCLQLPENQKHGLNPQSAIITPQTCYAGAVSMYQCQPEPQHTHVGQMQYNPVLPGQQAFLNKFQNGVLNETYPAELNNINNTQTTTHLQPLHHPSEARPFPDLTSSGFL
smiles,measurement,setting,value
S=C1NC=NC2N=CNC12 (configuration not stated),Potency,[1],inactive
same,Potency,[2],inactive
same,Potency,[3],4.86 µM (active)
same,Potency,[4],8.63 µM (active)
same,Potency,[5],inactive
O=C1c2ccccc2C(=O)C1c1ccc(F)cc1,Potency,[1],inactive
same,Potency,[2],inactive
same,Potency,[6],inactive
Oc1ccc(Cl)c2c1CCC2,Potency,[1],inactive
same,Potency,[2],inactive
same,Potency,[6],inactive
CC(C)C[C@@H](NC(=O)[C@@H](O)[C@H](N)Cc1ccccc1)C(=O)O,Potency,[1],0.75 µM (active)
same,Potency,[2],0.376 µM (active)
same,Potency,[6],inactive
Cc1cnc(C(=O)O)c[n+]1[O-],Potency,[1],inactive
same,Potency,[2],inactive
same,Potency,[6],inactive
CC(C)CCC[C@@H](C)[C@H]1CC[C@H]2[C@@H]3CC[C@@H]4C[C@H](O)CC[C@]4(C)[C@H]3CC[C@]12C,Potency,[1],inactive
same,Potency,[2],inactive
same,Potency,[6],inactive
Cc1cc(C(=O)NCCc2ccc(S(=O)(=O)NC(=O)NN3CCCCCC3)cc2)no1,Potency,[1],inactive
same,Potency,[2],inactive
same,Potency,[6],inactive
Nc1nc(NC2CC2)c2ncn([C@@H]3C=C[C@@H](CO)C3)c2n1,Potency,[1],inactive
same,Potency,[2],inactive
same,Potency,[6],inactive
CC(C)[C@H](NC(=O)[C@H](CC(=O)O)NC(=O)[C@H](CCCCN)NC(=O)[C@@H](N)CCCN=C(N)N)C(=O)N[C@@H](Cc1ccc(O)cc1)C(=O)O (H-RKDVY-OH),Potency,[1],inactive
same,Potency,[2],inactive
same,Potency,[6],inactive
CC(=O)[C@]1(O)Cc2c(O)c3c(c(O)c2[C@@H](O[C@H]2C[C@H](N)[C@H](O)[C@H](C)O2)C1)C(=O)c1ccccc1C3=O,Potency,[1],13.3 µM (active)
same,Potency,[2],13.3 µM (active)
same,Potency,[7],4.22 µM (active)
same,Potency,[8],inactive
NC(N)=NCCCCN=C(N)N,Potency,[1],inactive
same,Potency,[2],inactive
same,Potency,[6],inactive
CCCCCCCCCCCCN1CCCC1=O,Potency,[1],inactive
same,Potency,[2],inactive
same,Potency,[6],inactive
same,Potency,[8],54.9 µM (active)
same,Potency,[4],61.1 µM (active)
same,Potency,[5],21.9 µM (active)
O=C1CCC(c2ccc(-n3ccnc3)cc2)=NN1,Potency,[1],inactive
same,Potency,[2],inactive
same,Potency,[6],inactive
C[Se]CC[C@H](N)C(=O)O,Potency,[1],inactive
same,Potency,[6],inactive
Cc1cc(F)ccc1-c1cc(N2CC[C@@H](O)[C@H]2CO)ncc1N(C)C(=O)C(C)(C)c1cc(C(F)(F)F)cc(C(F)(F)F)c1,Potency,[1],42.6 µM (active)
same,Potency,[2],38 µM (active)
same,Potency,[8],43 µM (active)
same,Potency,[4],21.4 µM (active)
same,Potency,[5],19.2 µM (active)
CCCCCCCCCCCC[n+]1ccc2ccccc2c1,Potency,[9],inactive
CN1CCN(CCCN2c3ccccc3Sc3ccc(C(F)(F)F)cc32)CC1,Potency,[1],29.8 µM (active)
same,Potency,[8],29.8 µM (active)
same,Potency,[4],15 µM (active)
same,Potency,[5],29.8 µM (active)
O=C1c2ccccc2-c2n[nH]c3cccc1c23,Potency,[9],29.8 µM (active)
CCN(CC)C(=O)c1cccnc1,Potency,[2],inactive
CC(C)C[C@@H]1NC(=O)[C@H](CCCN)NC(=O)[C@H](C(C)C)NC(=O)[C@@H]2CCCN2C(=O)[C@@H](Cc2ccccc2)NC(=O)[C@H](CC(C)C)NC(=O)[C@H](CCCN)NC(=O)[C@H](C(C)C)NC(=O)[C@@H]2CCCN2C(=O)[C@@H](Cc2ccccc2)NC1=O (cyclo(V[Orn]L[dF]PV[Orn]L[dF]P)),Potency,[9],inactive
same,Potency,[2],18.8 µM (active)
CCCn1c(=O)[nH]c(=O)c2[nH]cnc21,Potency,[2],inactive
CC1=C(/C=C/C(C)=C/C=C/C(C)=C\C(=O)O)C(C)(C)CCC1,Potency,[9],inactive
same,Potency,[5],55.1 µM (active)
CN1[C@@H](CC(=O)c2ccccc2)CCC[C@H]1C[C@H](O)c1ccccc1,Potency,[9],inactive
same,Potency,[2],inactive
same,Potency,[6],inactive
O=C(Nc1ccccc1)c1cc(Cl)ccc1O,Potency,[9],3.06 µM (active)
same,Potency,[2],inactive
same,Potency,[8],6.92 µM (active)
COc1c(Br)cc(Br)c(C)c1Br,Potency,[2],inactive
same,Potency,[8],inactive
same,Potency,[3],inactive
same,Potency,[4],inactive
same,Potency,[5],inactive
same,outcome,[10],inactive
CCN(CC)C(=O)[C@]1(c2ccccc2)C[C@@H]1CN,Potency,[2],inactive
O=C1CCCCCCCCCCCCCC1,Potency,[2],inactive
same,Potency,[8],inactive
same,Potency,[3],inactive
same,Potency,[4],inactive
same,outcome,[10],inactive
